In general, inhibition refers to the relative decrease from the control value, in per cent.

Results on 36 molecules are retold here after ChEMBL document CHEMBL3433997, “St. Jude Leishmania screening dataset” (2016).

Holding throughout (format): functional
For assay [1], the target named is Solute carrier family 2, facilitated glucose transporter member 1 (Homo sapiens) (UniProt P11166). Kind of assay: ST_JUDE_LEISH: Cytotoxicity at 2uM final concentration against transgenic Leishmania Mexicana promastigotes LmGLUT1 that are glucose transport deficient and complemented with the human glucose transporter GLUT1. Activity is measured by DNA content using SYBR green in vitro.
Chain of Solute carrier family 2, facilitated glucose transporter member 1 (Homo sapiens) (P11166 whole entry): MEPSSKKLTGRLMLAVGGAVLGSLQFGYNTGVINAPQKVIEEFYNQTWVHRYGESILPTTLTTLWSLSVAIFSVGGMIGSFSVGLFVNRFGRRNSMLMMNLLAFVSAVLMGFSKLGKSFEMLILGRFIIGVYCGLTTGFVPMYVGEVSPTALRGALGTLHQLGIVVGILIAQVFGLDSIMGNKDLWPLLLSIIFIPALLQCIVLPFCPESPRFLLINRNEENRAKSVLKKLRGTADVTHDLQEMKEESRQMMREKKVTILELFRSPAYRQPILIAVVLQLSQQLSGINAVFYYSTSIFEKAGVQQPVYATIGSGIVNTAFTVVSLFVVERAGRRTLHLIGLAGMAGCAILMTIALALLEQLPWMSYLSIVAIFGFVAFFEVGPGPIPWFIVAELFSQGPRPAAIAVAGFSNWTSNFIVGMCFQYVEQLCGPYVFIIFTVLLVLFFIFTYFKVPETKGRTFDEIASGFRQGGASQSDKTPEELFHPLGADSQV

The target in assay [2] is Hexose transporter 1 (Plasmodium falciparum) (UniProt O97467). As to the kind of experiment: ST_JUDE_LEISH: Cytotoxicity at 2uM final concentration against transgenic Leishmania Mexicana promastigotes LmPfHT that are glucose transport deficient and complemented with the Plasmodium falciparum hexose transporter. Activity is measured by DNA content using SYBR green in vitro.

The target of assay [3] is Glucose transporter (Leishmania mexicana) (UniProt O61059). As to the kind of experiment: ST_JUDE_LEISH: Cytotoxicity at 2uM final concentration against transgenic Leishmania Mexicana promastigotes LmGT2 that are glucose transport deficient and complemented with the L. Mexicana glucose transporter 2. Activity is measured by DNA content using SYBR green in vitro.

For the molecule `c1ccc(-c2csc(Nc3nc4cc5c(cc4s3)OCO5)n2)nc1`, the inhibition in assay [1] is 0.62%; in assay [2], 0.83%; in assay [3], -1.72%.

With `O=C(Cc1ccc([N+](=O)[O-])cc1)N1CCc2cc3nccc(N4CCN5CCC[C@@H]5C4)c3cc21`, the inhibition in assay [1] worked out at 1.21%; in assay [2] it was 0.39%; in assay [3], 2.97%.

As to `CCCCCOc1ccc(C=NNc2nc(O)cc(-c3ccccc3)n2)cc1`, the figures for the inhibition in assay [1], in assay [2] and in assay [3] were 2.62%, 2.5% and 1.79%, respectively.

On to `Cc1cc(-c2ccc(CNCCc3cccs3)cc2)ccc1S(=O)(=O)NCc1ccccc1`, for which the inhibition in assay [1] stood at 13%; in assay [2], 17.3%; in assay [3], 8.49%.

Take `O=C(NCCCN1CCN(c2cccc(Cl)c2)CC1)c1ccc(-c2nc3cc(Cl)c(Cl)cc3[nH]2)cc1`: the values for the inhibition in assay [1], in assay [2] and in assay [3] were 11.3%, 8.6% and 13.7%, respectively.

Take `CC(=NNC(=N)N)c1ccc2c(ccc3ccccc32)c1`: the figures for the inhibition in assay [1], in assay [2] and in assay [3] were 2.47%, 1.59% and 0.58%, respectively.

For the molecule `COc1ccc(NC(=O)/C=C/c2ccc(-c3ccccc3)cc2)cc1N1CCN(C)CC1`, the inhibition amounted to 2.62% in assay [1], 3.25% in assay [2] and 0.83% in assay [3].

As for `Cc1cc(CNCCCCCCNCc2ccc(-c3ccccc3)cc2)ccc1O`, the inhibition came out at 7.54% in assay [1], 7.79% in assay [2] and 4.84% in assay [3].

`CCc1cn2c3c(cc(C(=O)N[C@@H](Cc4cccc(F)c4)[C@H](O)CNC4CCOCC4)cc13)N(C)S(=O)(=O)CC2`: the inhibition was -0.16% in assay [1], 0.52% in assay [2] and 1.47% in assay [3].

As for `O=C(NCCc1ccccc1)N(Cc1cccc(-c2ccc(CNC3CCCC3)cc2)c1)C1CCN(Cc2ccccc2)CC1`, the inhibition was 13.9% in assay [1], 13.2% in assay [2] and 11.2% in assay [3].

In the case of `O=C(Nc1ccc(-c2ccccc2)cc1)Nc1cccc(Cn2ncc(N3CCCNCC3)c(Cl)c2=O)c1`, the inhibition turned out to be 1.74% in assay [1], 0.84% in assay [2] and 0.04% in assay [3].

As to `Fc1ccc2[nH]c(-c3cccc(-c4cccc(CNCCc5ccncc5)c4)c3)nc2c1`, the inhibition in assay [1] worked out at 11.1%; in assay [2], 10.6%; in assay [3], 12.9%.

Turning to `Cc1cccc(CNc2ncc(C)c(NCCC(=O)Nc3ccccc3)n2)c1`, the results for the inhibition in assay [1], in assay [2] and in assay [3] were 15.3%, 12.7% and 6.61%, respectively.

As to `Cc1ccc(-n2cc(CNCCCn3ccnc3)c(-c3cccc(C)c3)n2)cc1`, the inhibition in assay [1] was 4.3%; in assay [2] it was 6.62%; in assay [3] it was 3.71%.

For `Cc1nc2nc(N)nc(N)c2c(C)c1Cc1cccc(C#N)c1`, the inhibition in assay [1] was found to be 3.44%; in assay [2], 2.87%; in assay [3], 2.88%.

For the molecule `CC1CCC2(CC1)N=C(N)N=C(N)N2OCc1cc2ccccc2c2ccccc12` (stereo not drawn), the inhibition came out at 3.83% in assay [1], 2.5% in assay [2] and 2.97% in assay [3].

On to `COc1ccc(-c2ccc(NC(=O)c3cccc(Cl)c3)cc2)cc1CN1CCC(O)CC1`, for which the inhibition in assay [1] was 14.6%; in assay [2] it was 15.5%; in assay [3], 12.4%.

With `O=S(=O)(NCCN1CCCC1)c1ccc(-c2ccc(CNCc3ccccc3)cc2)s1`, the inhibition is 4.55% in assay [1], 3.35% in assay [2] and 2.5% in assay [3].

As for `Cc1cc(N(C)C)nc(Nc2ccc(NC(=O)c3c(F)cccc3F)cc2)n1`, the inhibition was 6.1% in assay [1], 6.29% in assay [2] and -2.85% in assay [3].

For `CS(=O)(=O)c1ccc(CNCc2cccc(-c3ccc(-c4nc5cc(C(F)(F)F)ccc5[nH]4)cc3)c2)cc1`, the inhibition came out at 5.51% in assay [1], 5.08% in assay [2] and 3.3% in assay [3].

For the molecule `Oc1cccc(Nc2ccnc3cc(-c4cc5ccccc5o4)ccc23)c1`, the inhibition was -0.71% in assay [1], -0.27% in assay [2] and -2.34% in assay [3].

With `COc1ccc(NS(=O)(=O)c2cccc(C(=O)Nc3ccc(C(F)(F)F)cc3)c2)cc1N1CCN(CC(C)C)CC1`, the inhibition in assay [1] was 7.82%; in assay [2], 4.29%; in assay [3] it was 6.21%.

With `CCCCc1cc(NCC)nc(Nc2ccc(OC)cc2)n1`, the inhibition in assay [1] was 20.3%; in assay [2], 10.1%; in assay [3] it was 5.43%.

Turning to `C=CCNc1cc(-c2ccccn2)nc(-c2ccccn2)n1`, the inhibition in assay [1] was determined as 31.9%; in assay [2] it was 9.08%; in assay [3], 6.05%.

In the case of `COc1ccc(NC(=O)/C=C/c2ccc(Oc3ccccc3Cl)c([N+](=O)[O-])c2)cc1OCCN(C(C)C)C(C)C`, the inhibition was -0.7% in assay [1], -0.91% in assay [2] and -1.59% in assay [3].

`Cc1ccoc1C(=O)Nc1cccc(-c2cccc(-c3nc4cccc(C)c4[nH]3)c2)c1`: the inhibition turned out to be 7.85% in assay [1], 5.09% in assay [2] and 4.05% in assay [3].

Turning to `CCOc1ccc(CCC(=O)O)cc1OCC`, the values for the inhibition in assay [1], in assay [2] and in assay [3] were 2.83%, 3.36% and 2.88%, respectively.

With `CC(=O)c1ccc2nc[nH]c(=O)c2c1`, the inhibition turned out to be 99.2% in assay [1], 96.3% in assay [2] and 91.6% in assay [3].

In the case of `COc1ccc(OC)c2c1CCN(C)C2Cc1cccc2ccccc12` (stereo not drawn), the figures for the inhibition in assay [1], in assay [2] and in assay [3] were 3.52%, 3.87% and 1.61%, respectively.

For the molecule `c1ccc(CNCc2cccc(-c3ccc(-c4nc5ccccc5[nH]4)cc3)c2)cc1`, the inhibition is 6.45% in assay [1], 4.96% in assay [2] and 7.51% in assay [3].

With `Cc1cc(NC(=O)Nc2ccc3ccn(C)c3c2)c2ccccc2n1`, the figures for the inhibition in assay [1], in assay [2] and in assay [3] were 13%, 10.7% and 8.87%, respectively.

On to `O=C(NCc1ccc(C(=O)N2CCC(N3CCCCC3)CC2)cc1)c1cc(-c2cccc(C(F)(F)F)c2)ccc1O`, for which the inhibition came out at 7.73% in assay [1], 6.4% in assay [2] and 7.14% in assay [3].

As for `Cc1nc(C)c(-c2ccc(Br)cc2)c(O)c1Br`, the inhibition in assay [1] was -0.12%; in assay [2], -1.35%; in assay [3], -2.85%.

For `COc1cc2ccccc2c(OC)c1CNCCCCCCNCc1c(OC)cc2ccccc2c1OC`, the inhibition in assay [1] turned out to be 11.1%; in assay [2], 7.88%; in assay [3], 12.4%.

`COc1cc2c(cc1OCCN1CCC(N3CCCC3)CC1)N(C(=O)/C=C/c1ccccc1Cl)CC2`: the figures for the inhibition in assay [1], in assay [2] and in assay [3] were 1.15%, 2.02% and 2.99%, respectively.

For the molecule `Nc1ncc(-c2ccccc2)cc1-c1nc2cc(Cl)c(F)cc2[nH]1`, the figures for the inhibition in assay [1], in assay [2] and in assay [3] were 7.29%, 8.28% and 3.16%, respectively.
